# What was measured:
# Assay in all cases: DAPPL (digital affinity profiling via proximity ligation, sequencing); 10 mM Tris-HCl pH 7.5, 50 mM NaCl, 1 mM DTT, 4% glycerol, room temperature, 30 min; GST-TFs on glutathione beads, 16-mer random dsDNA library, 0.1% formaldehyde crosslink after washing; high values mean tight binding
# FEV = biological target: T1, FEV (Homo sapiens, UniProt Q99581 1-238); conditions: protein: recombinant; tags: N-terminal GST; dsDNA, one strand shown
# T1 sequence: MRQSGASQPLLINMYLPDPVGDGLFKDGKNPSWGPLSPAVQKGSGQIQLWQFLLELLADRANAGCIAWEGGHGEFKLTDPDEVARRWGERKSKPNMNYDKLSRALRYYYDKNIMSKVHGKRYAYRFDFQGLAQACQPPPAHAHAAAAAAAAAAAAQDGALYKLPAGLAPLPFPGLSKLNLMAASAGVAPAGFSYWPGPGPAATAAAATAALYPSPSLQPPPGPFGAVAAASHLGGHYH
# How it was run: (§1)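 Human transcription factors were made in yeast as GST fusions, captured on glutathione beads and barcoded with DNA. With a tag-only sample included, the pool was incubated with 200 nmole of a random double-stranded 16-mer DNA library in Tris/NaCl/DTT/glycerol buffer at room temperature for 30 min, then crosslinked with 0.1% formaldehyde after washing, ligated by proximity, amplified and sequenced. For binding signal, each hexamer's read frequency for a factor is divided by its frequency for the tag-only sample.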
# ETV5 = ETV5 (Homo sapiens, UniProt P41161 1-510); conditions: protein: recombinant; tags: N-terminal GST; dsDNA, one strand shown
# Sequence of ETV5 (P41161 whole entry): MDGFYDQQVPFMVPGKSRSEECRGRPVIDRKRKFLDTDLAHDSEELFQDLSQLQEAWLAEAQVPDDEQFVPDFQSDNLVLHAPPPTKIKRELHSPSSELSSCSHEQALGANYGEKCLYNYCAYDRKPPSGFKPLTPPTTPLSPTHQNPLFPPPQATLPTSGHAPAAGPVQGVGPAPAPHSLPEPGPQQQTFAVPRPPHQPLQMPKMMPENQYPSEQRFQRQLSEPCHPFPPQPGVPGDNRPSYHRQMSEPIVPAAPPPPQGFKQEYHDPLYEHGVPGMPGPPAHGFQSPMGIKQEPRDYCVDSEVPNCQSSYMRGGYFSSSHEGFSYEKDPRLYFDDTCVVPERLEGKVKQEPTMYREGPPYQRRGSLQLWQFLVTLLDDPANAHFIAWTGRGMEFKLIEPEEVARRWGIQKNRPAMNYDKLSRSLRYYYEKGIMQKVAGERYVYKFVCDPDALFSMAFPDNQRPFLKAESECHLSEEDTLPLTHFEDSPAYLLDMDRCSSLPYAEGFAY
# How it was run: as §1
# HSF1 = HSF1 (Homo sapiens, UniProt Q00613 1-529); conditions: protein: recombinant; tags: N-terminal GST; chain copies: 3; dsDNA, one strand shown
# Sequence of HSF1 (Q00613 whole entry): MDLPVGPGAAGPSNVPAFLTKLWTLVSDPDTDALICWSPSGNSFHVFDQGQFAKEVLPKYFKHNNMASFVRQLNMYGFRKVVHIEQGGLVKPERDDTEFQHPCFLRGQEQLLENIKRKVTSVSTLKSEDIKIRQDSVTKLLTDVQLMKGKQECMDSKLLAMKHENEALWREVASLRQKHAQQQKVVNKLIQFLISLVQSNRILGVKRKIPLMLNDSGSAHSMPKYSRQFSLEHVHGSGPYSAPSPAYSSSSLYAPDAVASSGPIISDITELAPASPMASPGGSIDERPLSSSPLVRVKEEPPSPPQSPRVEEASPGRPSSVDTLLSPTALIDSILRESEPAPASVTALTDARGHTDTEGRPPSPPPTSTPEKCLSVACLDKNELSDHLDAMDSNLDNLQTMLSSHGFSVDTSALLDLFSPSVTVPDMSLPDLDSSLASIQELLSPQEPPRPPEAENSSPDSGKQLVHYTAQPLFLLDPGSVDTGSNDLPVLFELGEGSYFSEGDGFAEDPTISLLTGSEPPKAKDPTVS
# How it was run: as §1
# SPIC = biological target: T2, SPIC (Homo sapiens, UniProt Q8N5J4 1-248); conditions: protein: recombinant; tags: N-terminal GST; dsDNA, one strand shown
# T2 sequence: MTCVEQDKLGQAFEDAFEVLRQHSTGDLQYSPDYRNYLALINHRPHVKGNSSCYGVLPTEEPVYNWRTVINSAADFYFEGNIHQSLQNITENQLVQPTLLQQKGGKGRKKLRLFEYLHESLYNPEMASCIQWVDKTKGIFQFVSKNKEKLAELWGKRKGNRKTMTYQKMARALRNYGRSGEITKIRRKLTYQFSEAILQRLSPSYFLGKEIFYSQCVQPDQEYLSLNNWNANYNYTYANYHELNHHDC
# How it was run: as §1
# ELF4 = ELF4 (Homo sapiens, UniProt Q99607 1-663); conditions: protein: recombinant; tags: N-terminal GST; dsDNA, one strand shown
# Sequence of ELF4 (Q99607 whole entry): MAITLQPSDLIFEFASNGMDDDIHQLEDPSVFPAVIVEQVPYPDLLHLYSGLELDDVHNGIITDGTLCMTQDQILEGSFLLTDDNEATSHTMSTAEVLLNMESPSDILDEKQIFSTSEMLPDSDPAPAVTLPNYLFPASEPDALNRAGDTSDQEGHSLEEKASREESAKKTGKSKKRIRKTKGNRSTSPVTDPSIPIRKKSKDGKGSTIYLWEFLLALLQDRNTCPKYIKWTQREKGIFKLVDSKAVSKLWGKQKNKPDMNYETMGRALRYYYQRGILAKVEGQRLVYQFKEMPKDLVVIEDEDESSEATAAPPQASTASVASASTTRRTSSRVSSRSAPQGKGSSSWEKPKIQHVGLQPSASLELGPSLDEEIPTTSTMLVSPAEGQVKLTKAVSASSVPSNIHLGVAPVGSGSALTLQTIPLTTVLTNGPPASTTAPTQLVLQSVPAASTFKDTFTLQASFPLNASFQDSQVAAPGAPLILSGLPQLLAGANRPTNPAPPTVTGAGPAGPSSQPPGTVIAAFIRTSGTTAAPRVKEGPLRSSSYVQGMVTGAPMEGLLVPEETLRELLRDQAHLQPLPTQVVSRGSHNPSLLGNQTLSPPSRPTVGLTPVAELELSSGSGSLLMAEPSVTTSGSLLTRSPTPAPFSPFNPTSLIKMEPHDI
# How it was run: as §1
# ELK4 = biological target: T3, ELK4 (Homo sapiens, UniProt P28324-2 1-405); conditions: protein: recombinant; tags: N-terminal GST; dsDNA, one strand shown
# T3 sequence: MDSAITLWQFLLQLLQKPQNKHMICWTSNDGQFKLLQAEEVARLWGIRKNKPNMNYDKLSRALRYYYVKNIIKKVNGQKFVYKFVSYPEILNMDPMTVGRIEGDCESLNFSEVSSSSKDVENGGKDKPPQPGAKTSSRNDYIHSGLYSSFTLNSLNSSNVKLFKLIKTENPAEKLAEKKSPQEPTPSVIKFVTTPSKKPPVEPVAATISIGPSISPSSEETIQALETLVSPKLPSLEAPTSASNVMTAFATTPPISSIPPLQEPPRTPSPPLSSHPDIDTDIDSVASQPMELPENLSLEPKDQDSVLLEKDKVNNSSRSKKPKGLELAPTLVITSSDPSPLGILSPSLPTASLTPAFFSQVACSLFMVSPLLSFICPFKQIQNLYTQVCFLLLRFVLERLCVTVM
# How it was run: as §1
# ETV2 = biological target: T4, ETV2 (Homo sapiens, UniProt O00321 1-342); conditions: protein: recombinant; tags: N-terminal GST; dsDNA, one strand shown
# T4 sequence: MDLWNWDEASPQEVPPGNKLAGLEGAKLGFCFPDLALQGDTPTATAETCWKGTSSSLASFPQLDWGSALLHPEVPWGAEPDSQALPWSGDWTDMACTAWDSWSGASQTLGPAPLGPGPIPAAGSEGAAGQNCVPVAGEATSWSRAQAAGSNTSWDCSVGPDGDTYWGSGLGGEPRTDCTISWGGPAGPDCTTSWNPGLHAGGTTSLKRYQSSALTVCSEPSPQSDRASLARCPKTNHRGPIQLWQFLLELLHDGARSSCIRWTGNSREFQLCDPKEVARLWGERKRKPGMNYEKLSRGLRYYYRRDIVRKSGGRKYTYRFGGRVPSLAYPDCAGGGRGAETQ
# How it was run: as §1
# ELF3 = biological target: T5, ELF3 (Homo sapiens, UniProt P78545 1-371); conditions: protein: recombinant; tags: N-terminal GST; dsDNA, one strand shown
# T5 sequence: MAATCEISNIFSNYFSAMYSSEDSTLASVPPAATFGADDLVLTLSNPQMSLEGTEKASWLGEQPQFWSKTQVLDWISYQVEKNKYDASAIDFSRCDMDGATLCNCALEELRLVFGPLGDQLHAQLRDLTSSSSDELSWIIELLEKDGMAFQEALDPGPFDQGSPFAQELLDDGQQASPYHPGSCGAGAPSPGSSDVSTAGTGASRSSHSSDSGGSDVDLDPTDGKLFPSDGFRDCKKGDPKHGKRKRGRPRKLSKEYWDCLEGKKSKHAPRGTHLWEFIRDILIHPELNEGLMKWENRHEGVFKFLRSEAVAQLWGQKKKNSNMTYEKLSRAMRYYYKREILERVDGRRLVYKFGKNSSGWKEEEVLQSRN
# How it was run: as §1
# CRX = CRX (Homo sapiens, UniProt O43186 1-299); conditions: protein: recombinant; tags: N-terminal GST; dsDNA, one strand shown
# Sequence of CRX (O43186 whole entry): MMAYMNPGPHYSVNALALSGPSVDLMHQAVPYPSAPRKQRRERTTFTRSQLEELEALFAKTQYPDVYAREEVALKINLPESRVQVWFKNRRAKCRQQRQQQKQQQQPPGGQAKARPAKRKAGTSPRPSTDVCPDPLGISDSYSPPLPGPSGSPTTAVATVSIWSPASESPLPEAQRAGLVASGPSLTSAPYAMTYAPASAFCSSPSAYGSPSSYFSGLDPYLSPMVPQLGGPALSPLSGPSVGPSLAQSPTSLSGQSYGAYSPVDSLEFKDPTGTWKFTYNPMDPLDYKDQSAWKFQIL
# How it was run: as §1
# ETV1 = ETV1 (Homo sapiens, UniProt P50549 1-477); conditions: protein: recombinant; tags: N-terminal GST; dsDNA, one strand shown
# Sequence of ETV1 (P50549 whole entry): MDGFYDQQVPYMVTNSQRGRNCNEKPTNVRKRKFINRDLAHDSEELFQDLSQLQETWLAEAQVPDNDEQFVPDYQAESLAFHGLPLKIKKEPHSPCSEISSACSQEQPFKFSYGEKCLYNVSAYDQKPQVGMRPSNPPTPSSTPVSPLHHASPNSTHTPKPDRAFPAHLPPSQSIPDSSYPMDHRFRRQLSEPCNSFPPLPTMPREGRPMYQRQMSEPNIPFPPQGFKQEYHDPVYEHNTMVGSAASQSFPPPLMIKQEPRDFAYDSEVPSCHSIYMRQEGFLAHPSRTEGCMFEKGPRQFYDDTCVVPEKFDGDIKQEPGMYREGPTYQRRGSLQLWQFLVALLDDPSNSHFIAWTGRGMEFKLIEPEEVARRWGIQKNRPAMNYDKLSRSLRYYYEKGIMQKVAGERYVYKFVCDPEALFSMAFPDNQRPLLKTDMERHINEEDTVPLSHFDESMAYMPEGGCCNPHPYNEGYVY
# How it was run: as §1
# ERF = biological target: T6, ERF (Homo sapiens, UniProt P50548 1-548); conditions: protein: recombinant; tags: N-terminal GST; dsDNA, one strand shown
# T6 sequence: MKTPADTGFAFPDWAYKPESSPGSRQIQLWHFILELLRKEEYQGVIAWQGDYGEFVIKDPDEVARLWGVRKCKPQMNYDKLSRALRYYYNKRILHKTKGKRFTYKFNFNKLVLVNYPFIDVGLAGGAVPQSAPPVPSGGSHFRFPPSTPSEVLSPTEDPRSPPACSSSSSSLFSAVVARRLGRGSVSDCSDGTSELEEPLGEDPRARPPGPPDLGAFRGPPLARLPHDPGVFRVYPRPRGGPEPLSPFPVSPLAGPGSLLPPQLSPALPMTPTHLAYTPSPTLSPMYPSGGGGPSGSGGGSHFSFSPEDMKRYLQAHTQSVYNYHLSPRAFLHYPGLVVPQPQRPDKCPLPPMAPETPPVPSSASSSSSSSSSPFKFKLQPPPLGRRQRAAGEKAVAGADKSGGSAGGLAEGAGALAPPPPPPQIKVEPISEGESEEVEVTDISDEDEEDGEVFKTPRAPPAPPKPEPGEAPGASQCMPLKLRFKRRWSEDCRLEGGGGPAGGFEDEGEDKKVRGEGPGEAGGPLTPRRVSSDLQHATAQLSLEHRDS
# How it was run: as §1
# ETV3L = biological target: T7, ETV3L (Homo sapiens, UniProt Q6ZN32 1-361); conditions: protein: recombinant; tags: N-terminal GST; dsDNA, one strand shown
# T7 sequence: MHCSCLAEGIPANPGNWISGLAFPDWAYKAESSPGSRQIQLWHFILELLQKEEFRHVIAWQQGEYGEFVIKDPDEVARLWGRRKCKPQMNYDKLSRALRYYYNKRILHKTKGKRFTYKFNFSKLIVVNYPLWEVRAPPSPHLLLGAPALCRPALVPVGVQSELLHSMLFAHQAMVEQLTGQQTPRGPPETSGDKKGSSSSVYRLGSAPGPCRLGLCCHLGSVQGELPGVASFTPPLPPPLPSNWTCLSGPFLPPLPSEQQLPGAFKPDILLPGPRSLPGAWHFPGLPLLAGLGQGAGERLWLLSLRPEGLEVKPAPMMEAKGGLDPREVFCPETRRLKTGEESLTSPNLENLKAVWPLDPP
# How it was run: as §1
# ETS2 = biological target: T8, ETS2 (Homo sapiens, UniProt P15036 1-469); conditions: protein: recombinant; tags: N-terminal GST; dsDNA, one strand shown
# T8 sequence: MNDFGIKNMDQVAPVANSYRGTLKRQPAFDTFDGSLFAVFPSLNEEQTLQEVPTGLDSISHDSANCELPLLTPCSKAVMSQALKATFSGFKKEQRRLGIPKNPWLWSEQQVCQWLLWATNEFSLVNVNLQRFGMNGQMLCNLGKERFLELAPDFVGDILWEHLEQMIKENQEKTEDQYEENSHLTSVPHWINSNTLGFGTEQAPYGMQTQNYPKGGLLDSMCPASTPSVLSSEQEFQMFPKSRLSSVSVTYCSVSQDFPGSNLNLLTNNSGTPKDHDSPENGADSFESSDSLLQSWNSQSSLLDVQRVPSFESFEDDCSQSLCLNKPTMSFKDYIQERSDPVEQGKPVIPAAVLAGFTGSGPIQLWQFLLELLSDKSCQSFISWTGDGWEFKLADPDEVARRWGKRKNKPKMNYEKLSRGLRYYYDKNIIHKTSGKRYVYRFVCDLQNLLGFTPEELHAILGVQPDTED
# How it was run: as §1
# SPDEF = biological target: T9, SPDEF (Homo sapiens, UniProt O95238 1-335); conditions: protein: recombinant; tags: N-terminal GST; dsDNA, one strand shown
# T9 sequence: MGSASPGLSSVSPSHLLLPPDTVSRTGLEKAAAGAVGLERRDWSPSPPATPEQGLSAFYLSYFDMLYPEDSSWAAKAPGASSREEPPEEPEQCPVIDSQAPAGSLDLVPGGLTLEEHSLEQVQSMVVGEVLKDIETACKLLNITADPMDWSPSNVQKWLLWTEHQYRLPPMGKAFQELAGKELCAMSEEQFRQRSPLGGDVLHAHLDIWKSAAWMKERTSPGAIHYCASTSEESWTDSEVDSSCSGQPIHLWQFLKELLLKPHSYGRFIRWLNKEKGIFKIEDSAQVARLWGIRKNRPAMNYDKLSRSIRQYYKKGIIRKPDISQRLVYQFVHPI
# How it was run: as §1
# ETV7 = biological target: T10, ETV7 (Homo sapiens, UniProt Q9Y603 1-341); conditions: protein: recombinant; tags: N-terminal GST; dsDNA, one strand shown
# T10 sequence: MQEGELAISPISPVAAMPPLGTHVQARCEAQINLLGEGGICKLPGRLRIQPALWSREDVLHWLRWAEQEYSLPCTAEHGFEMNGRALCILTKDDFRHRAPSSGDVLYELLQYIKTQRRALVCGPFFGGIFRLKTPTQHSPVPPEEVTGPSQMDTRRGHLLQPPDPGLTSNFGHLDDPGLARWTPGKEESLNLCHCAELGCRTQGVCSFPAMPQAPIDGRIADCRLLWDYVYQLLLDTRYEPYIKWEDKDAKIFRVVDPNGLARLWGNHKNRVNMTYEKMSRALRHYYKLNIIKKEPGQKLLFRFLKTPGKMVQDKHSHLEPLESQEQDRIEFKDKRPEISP
# How it was run: as §1
# ELF5 = biological target: T11, ELF5 (Homo sapiens, UniProt Q9UKW6-2 1-255); conditions: protein: recombinant; tags: N-terminal GST; dsDNA, one strand shown
# T11 sequence: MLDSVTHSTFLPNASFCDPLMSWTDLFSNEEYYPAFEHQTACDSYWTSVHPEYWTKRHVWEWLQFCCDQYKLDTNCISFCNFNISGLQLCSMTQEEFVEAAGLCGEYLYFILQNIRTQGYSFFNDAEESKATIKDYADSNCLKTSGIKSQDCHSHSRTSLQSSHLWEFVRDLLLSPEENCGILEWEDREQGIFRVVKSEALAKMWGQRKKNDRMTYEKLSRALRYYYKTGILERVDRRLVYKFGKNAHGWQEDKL
# How it was run: as §1
# ETV3 = biological target: T12, ETV3 (Homo sapiens, UniProt P41162-2 1-143); conditions: protein: recombinant; tags: N-terminal GST; dsDNA, one strand shown
# T12 sequence: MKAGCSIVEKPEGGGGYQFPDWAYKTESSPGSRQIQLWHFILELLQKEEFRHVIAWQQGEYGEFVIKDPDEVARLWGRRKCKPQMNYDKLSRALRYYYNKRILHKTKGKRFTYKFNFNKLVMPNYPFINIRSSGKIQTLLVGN
# How it was run: as §1
# ETV6 = ETV6 (Homo sapiens, UniProt P41212 1-452); conditions: protein: recombinant; tags: N-terminal GST; dsDNA, one strand shown
# Sequence of ETV6 (P41212 whole entry): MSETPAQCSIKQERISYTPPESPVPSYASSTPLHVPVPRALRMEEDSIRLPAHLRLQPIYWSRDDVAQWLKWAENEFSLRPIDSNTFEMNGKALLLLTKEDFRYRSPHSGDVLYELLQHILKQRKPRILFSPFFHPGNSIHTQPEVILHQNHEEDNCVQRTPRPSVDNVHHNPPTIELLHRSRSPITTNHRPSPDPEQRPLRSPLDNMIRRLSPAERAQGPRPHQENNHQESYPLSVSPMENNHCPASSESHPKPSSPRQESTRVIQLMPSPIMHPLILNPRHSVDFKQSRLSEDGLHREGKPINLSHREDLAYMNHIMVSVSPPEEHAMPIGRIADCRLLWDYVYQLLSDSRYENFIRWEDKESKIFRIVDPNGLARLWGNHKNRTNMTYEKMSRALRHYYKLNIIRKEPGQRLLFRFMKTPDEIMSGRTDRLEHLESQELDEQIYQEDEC
# How it was run: as §1
sequence,measurement,setting,value
AATACC,binding signal,FEV,"1.23 fold enrichment (6-mer frequency, TF over GST control)"
same,binding signal,ETV5,"1.13 fold enrichment (6-mer frequency, TF over GST control)"
same,binding signal,HSF1,"1.19 fold enrichment (6-mer frequency, TF over GST control)"
same,binding signal,SPIC,"1.15 fold enrichment (6-mer frequency, TF over GST control)"
same,binding signal,ELF4,"1.1 fold enrichment (6-mer frequency, TF over GST control)"
same,binding signal,ELK4,"1.11 fold enrichment (6-mer frequency, TF over GST control)"
same,binding signal,ETV2,"1.17 fold enrichment (6-mer frequency, TF over GST control)"
same,binding signal,ELF3,"1.12 fold enrichment (6-mer frequency, TF over GST control)"
same,binding signal,CRX,"1.44 fold enrichment (6-mer frequency, TF over GST control)"
same,binding signal,ETV1,"1.22 fold enrichment (6-mer frequency, TF over GST control)"
same,binding signal,ERF,"1.29 fold enrichment (6-mer frequency, TF over GST control)"
same,binding signal,ETV3L,"1.15 fold enrichment (6-mer frequency, TF over GST control)"
same,binding signal,ETS2,"1.21 fold enrichment (6-mer frequency, TF over GST control)"
same,binding signal,SPDEF,"1.11 fold enrichment (6-mer frequency, TF over GST control)"
same,binding signal,ETV7,"1.21 fold enrichment (6-mer frequency, TF over GST control)"
same,binding signal,ELF5,"1.17 fold enrichment (6-mer frequency, TF over GST control)"
same,binding signal,ETV3,"1.17 fold enrichment (6-mer frequency, TF over GST control)"
same,binding signal,ETV6,"1.16 fold enrichment (6-mer frequency, TF over GST control)"

# From PMC7862700, “An all-to-all approach to the identification of sequence-specific readers for epigenetic DNA modifications on cytosine”
